Results published in PubChem BioAssay AID743279 (National Center for Advancing Translational Sciences (NCATS), 2014).
The campaign covered roughly 360,000 compounds. About 17,000 (4.7%) were called active. Not shown: some 5% with an inconclusive outcome. No stated cut-off is given here; in the data, active means activity change below about -50%; inconclusive means mostly about -30% to -49%; inactive means weaker than that. Shown is part of a subset that was picked to be rich in actives.

Assay: qHTS for Inhibitors of Inflammasome Signaling: IL-1-beta AlphaLISA Primary Screen
Conditions: THP-1 LPS/ATP IL-1B secretion, 16 h; at 57.5 µM, hits give low values
Outline: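 THP-1 cells pretreated 1 hr with compounds (up to 57.5 uM final), then stimulated with LPS (250 ng/mL final) plus ATP (1.25 mM final); secreted IL-1B measured by AlphaLISA after 16 hr, decreased signal indicating inhibition.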
On the % scale 0 is the no-effect control and ±100 the full control effect.

Activity change, active:
N/C(Cc1ccc([N+](=O)[O-])cc1)=N\OC(=O)COc1ccc2ccccc2c1 -59.9%
COc1ccc(-n2cc(CNC3CCOCC3)c(-c3cccc(F)c3)n2)cc1 -66.6%
Cc1cccc(-n2c(SCC(N)=O)nc3c(c2=O)C2(CCCCC2)Cc2ccccc2-3)c1 -72.3%
O=C1c2ccccc2C(=O)c2c1cccc2N1CCN(CCO)CC1 -59.1%
Cc1nc2sc3c(c2c(=O)n1NC(=O)CCl)CCCC3 -80.7%
COc1cc(/C=C2/C(=O)ON=C2C)ccc1OCc1ccccc1F -99.7%

Activity change, inactive:
COc1cccc2c(=O)n(CC(=O)N3CCCCCC3)ccc12 -3.57%
CCOC(=O)C(C(=O)OCC)C(C#N)c1ccccc1 (centres undefined) -20.8%
CCN1CCN(C(=O)CN(C)S(=O)(=O)c2ccc3ccccc3c2)CC1 20.4%
CCOC(=O)c1c(S(=O)(=O)NCC(=O)Nc2ccc(C)cc2)c(C)n(C)c1C -6.41%
O=[N+]([O-])c1ccc2c(c1)C(N1CCOCC1)/C(=C/C1(O)CCCCC1)O2 (centres undefined) 4.33%
O=C(NCCCN1CCOCC1)c1cn(-c2ccccc2)nc1-c1ccc(F)cc1 -7.44%
Cc1oc2cc3oc(=O)ccc3cc2c1C -4.45%
O=C1NCC(Nc2ccccc2)C(=O)N1 (centres undefined) 11.9%
Cn1cnc(S(=O)(=O)N2C[C@@H](O)COC[C@@H]3O[C@H](CC(=O)NC4CCC4)CC[C@H]32)c1 3.76%
COc1ccc(C2c3[nH]c4ccccc4c3CCN2CCCn2cccn2)cc1C (centres undefined) -18.9%
CN1CCN(c2ccc([N+](=O)[O-])c(Sc3nc4ccccc4[nH]3)c2)CC1 -26.9%
CCN1CCN(C(=O)CSc2ccc(C)cc2)CC1 -5.59%
COc1ccc2c(c1)CCCO[C@]21O[C@H](CCO)C[C@H](O)[C@H]1O 24.3%
Cc1ccc(C)c(NC(=S)NNC(=O)c2csc(C)c2)c1 12.4%
Cc1ccc(NC(=S)N2CCCC(c3ccccc3)=N2)cc1 -20.4%
O=C(NCc1cccnc1)c1cc(C2CCCN(C(=O)CCCc3ccccc3)C2)on1 (centres undefined) 24.4%
CCCCCCN1C[C@H](O)[C@@H](n2cc(C3CC3)nn2)C[C@@H]1c1ccc(Cl)cc1 82%
COc1ccc(C(C(=O)NCc2ccccc2)N(Cc2cccs2)C(=O)c2cnccn2)cc1 (centres undefined) 3.36%
